# G9a inh: blocks human histone lysine methyltransferase G9a; Q96KQ7; G9a H3K9 monomethylation, AlphaScreen, 2 h; Potency, µM (titrated, usually from 102 µM), inactives show at the highest dose activity, negative = inhibition, hits mostly inhibitors; 8.8% of 350,000 active; AID 504332; also: % is scaled to controls: 0 for no effect and ±100 for the full control effect; nearly all actives have a fitted effect of over 75% in size
# Target sequence (Q96KQ7 913-1193 limits assumed): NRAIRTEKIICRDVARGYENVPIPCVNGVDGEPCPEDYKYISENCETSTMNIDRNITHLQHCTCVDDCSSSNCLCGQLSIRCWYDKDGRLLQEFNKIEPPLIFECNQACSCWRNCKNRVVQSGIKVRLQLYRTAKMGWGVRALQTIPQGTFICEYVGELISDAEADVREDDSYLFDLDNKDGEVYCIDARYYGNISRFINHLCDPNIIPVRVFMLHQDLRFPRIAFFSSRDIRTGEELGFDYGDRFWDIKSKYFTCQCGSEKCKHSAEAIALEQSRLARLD
#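 Signal arises when biotinylated H3K9 peptide, once monomethylated, bridges streptavidin donor and antibody-captured acceptor beads. Enzyme at 20 nM was preincubated 15 min with test compounds; peptide 500 nM and SAM 20 uM then reacted for 2 h.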
# JMJD2A Tudor: blocks the human JMJD2A Tudor domain. O75164. Potency, µM (highest dose often 114 µM), for inactives: at the top dose activity change, negative = inhibition, hits mostly inhibitors. AID 504339. 4.4% of 390,000 active. AlphaScreen JMJD2A-Tudor / H3K4me3 peptide binding; also: % is scaled to controls: 0 for no effect and ±100 for the full control effect; nearly all actives have a fitted effect of over 50% in size
# L3MBTL1 block: blocks human L3MBTL1; Q9Y468; AlphaScreen L3MBTL1–H3K9me1 peptide binding; Potency, µM (series often up to 57.1 µM), without a hit: at the top dose activity, negative = inhibition, most hits filed as inhibitors; 0.66% of 230,000 active; also: % is scaled to controls: 0 for no effect and ±100 for the full control effect; nearly all actives have a fitted effect of over 60% in size
#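 Displacement of a biotinylated histone H3(1-15) peptide monomethylated at Lys9 (75 nM) from L3MBTL1 (50 nM) was measured by AlphaScreen after a 30 min room-temperature compound incubation; cefsulodin titration served as intraplate control.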
# HP1b chromo inh: blocks HP1-beta chromodomain binding to methylated histone tails. P83916. AlphaScreen HP1-beta / biotin-H3K9me3 peptide binding. Potency, µM (doses to about 114 µM), for inactives: top-dose activity change, negative = inhibition, most hits filed as inhibitors. 0.56% of 390,000 active; also: nearly all actives have a fitted effect of over 70% in size
# Target sequence (P83916 whole entry, looked up): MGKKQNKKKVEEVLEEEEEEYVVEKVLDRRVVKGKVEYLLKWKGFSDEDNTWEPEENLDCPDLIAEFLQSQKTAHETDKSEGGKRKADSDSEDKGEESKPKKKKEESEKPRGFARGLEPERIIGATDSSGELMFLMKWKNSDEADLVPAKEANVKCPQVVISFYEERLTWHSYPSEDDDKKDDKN
#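 AlphaScreen: HP1-beta (50 nM) preformed 30 min with biotin-H3(1-18)K9me3 peptide (50 nM) in PBS pH 7.4, 0.01% Tween-20. Compound added for 30 min at RT, then streptavidin donor/nickel chelate acceptor beads (10 ug/mL) for 30 min.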
# BAZ2B inh: inhibitors of human BAZ2B bromodomain; Q9UIF8; AlphaScreen BAZ2B-H3K14Ac peptide displacement; Potency, µM (highest dose often 114 µM), for inactives: top-dose activity change, negative = inhibition, most hits filed as inhibitors; 4.4% of 360,000 active; also: % is scaled to controls: 0 for no effect and ±100 for the full control effect; nearly all actives have a fitted effect of over 60% in size
#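 In this displacement format the biotinylated H3(5-23) peptide acetylated at Lys14 serves as ligand at 50 nM, with BAZ2B at 50 nM in PBS pH 7.4 containing 0.01% Tween-20. Donor and acceptor beads are 10 ug/mL final.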
# Sfp PPTase inh: Sfp phosphopantetheinyl transferase inhibition | Biochemical Sfp PPTase activity, qHTS | 3.5% of 310,000 active | Potency, µM, inactives show largest response in the series, negative = inhibition, most hits filed as inhibitors | AID 1490 | Q9F4F7;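 also: the enzyme is Sfp with the accession as filed and its product quenches rhodamine fluorescence; 0% = enzyme reaction without inhibitor and -100% = no enzyme wells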
#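 Fluorescence-quenching assay with 15 nM Sfp, 5 uM rhodamine-CoA and 12.5 uM BHQ-2-labelled ybbR peptide in pH 7.6 Hepes/MgCl2 buffer. Enzyme was pre-incubated with compound for 15 min at room temperature. Rate was taken from the 30-min fluorescence change (525/598 nm).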
# * = called active by the depositor; ? = inconclusive; . = no result given; ! = a repeat was not active; [ ] = remark or other dose. Most compounds without a hit are left out; they make up all but 12% or so of the library. Calls follow the shape of the dose curve; as a rule, active = well fitted curve in the direction sought with a large enough effect; inconclusive = small, poorly fitted or top-dose-only effect, or another doubt; inactive = no such curve, though single readings can be large; an effect the other way counts as inactive or inconclusive. Potency is read from the fitted curve at half-maximal effect.
SMILES,G9a inh,JMJD2A Tudor,L3MBTL1 block,HP1b chromo inh,BAZ2B inh,Sfp PPTase inh
COc1cc(/C=C/c2nc3ccccc3c(=O)n2-c2ccc(Br)c(C)c2)ccc1O,9%[59 µM],-3%,.,1%,9%,.
CCOC(=O)c1c(C)n(Cc2ccccc2)c2ccc(O)cc12,32µM*,?,-23%,1%,?,50µM*
C1=CC2C3C=CC(C3)C2C1 (configuration not stated),12%[0.501 µM],-6%,-9%,47%,-6%,.
CC(=O)C1=NOC(CNc2ncc(C(F)(F)F)cc2Cl)C1 (configuration not stated),13%[59 µM],4%,4%,42%,3%,17%
C=C1Nc2ccccc2C(=O)N1c1ccccc1C,-8%[12.7 µM],.,.,.,.,10%
Cc1ccc(NC(=O)CN2C(=O)CN=C(c3ccccc3)c3cc(Cl)ccc32)cc1,?,-35%,.,-6%,-24%,-1%
CC(C)CC[C@@H](O)[C@](C)(O)C1CC[C@@]2(O)C3=CC(=O)[C@@H]4C[C@@H](O)[C@@H](O)C[C@]4(C)C3CC[C@]12C (some centres not stated),.,-6%,0%,44%,.,.
OCCN(CCO)CCO,26%[59 µM],.,.,.,.,-10%
Cc1ccnc(-n2c(C)cc(C=C3C(=O)N(C)C(=S)N(C)C3=O)c2C)c1,32µM*,?,-6%,?,?,50µM*
C=CCN1CC[C@]23c4c5ccc(O)c4O[C@@H]2/C(=N/N=C2\CC[C@@]4(O)C6Cc7ccc(O)c8c7[C@@]4(CCN6CC=C)[C@@H]2O8)CC[C@@]3(O)C1C5,13µM*!,.,.,.,.,.
CN1[C@@H]2CC[C@H]1CC(OC(c1ccc(F)cc1)c1ccc(F)cc1)C2 (some centres not stated),.,.,.,.,.,1%
COc1ccc(/C=C2/C(=O)NC(=O)N(c3ccccc3)C2=O)cc1CN1C(=O)c2ccccc2C1=O,-111%[59 µM],-35%,.,20%,?,50µM*
COc1ccc(Cn2c(O)c(/C=N/NC(=O)c3ccccc3)c(=O)[nH]c2=O)cc1,-44%[59 µM],79µM*,-1%,36%,50µM*,23%
CCOc1cc(CNCCc2ccccc2F)ccc1OC,8.9µM*,45µM*,.,-36%,40µM*,-11%
COc1cc(CC2(CCc3ccncc3)C(=O)N(C)C(=O)N(C)C2=O)cc(OC)c1OC,22µM*,-16%,5%,20%,-15%,-2%
COc1ccc(OCC#CCN2CCNCC2)cc1,8.9µM*,6.3µM*,1%,?,32µM*,?
Cc1c(N=Nc2c(O)[nH]c(=S)[nH]c2=O)c(=O)n(-c2ccccc2)n1C,2µM*,13µM*,?,27%,4.5µM*,45µM*
O[C@H]1CCCC[C@H]1N1CCC(c2ccccc2)CC1,14%[21.5 µM],.,.,.,.,16%
CC(C)(C)C(=O)OC1=CN(Cc2ccccc2)S(=O)(=O)c2ccccc21,23%[59 µM],14%,.,71%,5%,.
CCC1(O)C(=O)OCc2c1cc1n(c2=O)Cc2cc3cc(O)ccc3nc2-1 (configuration not stated),.,?,.,-14%,.,.
Cc1ccccc1C1=NCC(=O)N(CC(=O)NCc2ccco2)c2sc3c(c21)CCCC3,-16%[12.7 µM],89µM*,?,-16%,-34%,50µM*
Oc1ccc(/C=N/NP(=S)(c2ccccc2)c2ccccc2)c(O)c1O,?,?,.,-11%,?,40µM*
CCOC(=O)c1c(/N=C/C2C(=O)NC(=O)NC2=O)sc2c1CCC2,?,-3%,10%,34%,-5%,35µM*
N[C@@H](CCCCP(=O)(O)O)C(=O)O,.,.,.,.,.,-7%
c1ccc([Se]c2c(-c3ccccc3)[se]c3ccccc23)cc1,85%[59 µM],.,.,.,.,1%
O=C1NC(=O)N(c2ccccc2F)C(=O)/C1=C/c1ccc(Sc2nc3ccccc3[nH]2)o1,6.3µM*,22µM*,?,?,32µM*,50µM*
Cc1cccc(-n2c(/C=C/c3c[nH]c4ccccc34)nc3ccccc3c2=O)c1,-2%[59 µM],-6%,.,33%,0%,.
COCCN1C(=O)NC(=O)/C(=C\c2ccc(F)cc2)C1=O,?,0%,3%,42%,-13%,?
